The values below come from PubChem BioAssay (NCATS).

Assay [1] concerns the target Aldehyde dehydrogenase, mitochondrial (Homo sapiens) (UniProt P05091). In words: qHTS for Inhibitors of the Aldehyde Dehydrogenase Family (ALDH2) Primary screen (AID 2061308). Further: nearly all actives have a fitted effect of over 55% in size.
The target in assay [2] is Retinaldehyde dehydrogenase 3 (Homo sapiens) (UniProt P47895). In words: qHTS for Inhibitors of the Aldehyde Dehydrogenase Family (ALDH1A3) Primary screen (AID 2061315).

Records with an inconclusive call do not appear. Entries that show only a call come without a potency. Active and inactive are the calls of the source. The call rests on the fitted dose curve; in most records, active means well fitted curve in the direction sought with a large enough effect; inconclusive means small, poorly fitted or top-dose-only effect, or another doubt; inactive means no such curve, though single readings can be large; an effect the other way counts as inactive or inconclusive.

Turning to `O=C([C@@H](Cc1ccc(O[S+](=O)([O-])c2cccnc2)cc1)N[S+](=O)([O-])c1cccc2cccnc12)N1CCN(c2ccccc2)CC1`, the Potency entry in assay [1] and in assay [2] was “inactive” in each case.

With `CC(=O)O[C@@H]1CC2C(C)(C)C(=O)C=C[C@]2(C)C2CC[C@@]3(C)[C@H](c4ccoc4)OC(=O)[C@H]4O[C@]43[C@@]21C` (some centres undefined), the Potency entry in assay [1] and in assay [2] was “inactive” in each case.

Consider `O=S(=O)(c1cccc(Cl)c1)N1CCN(S(=O)(=O)c2ccc3c(c2)OCCO3)CC1`, for which the Potency result in assay [1] and in assay [2] was “inactive” throughout.

For `Clc1ccc(CSc2nc3ncc(Br)cc3[nH]2)cc1`, the Potency result in assay [1] and in assay [2] was “inactive” each time.

Regarding `CCS(=O)(=O)N1CCC(C(=O)Nc2ccc(S(=O)(=O)Nc3nccs3)cc2)CC1`, the Potency entry in assay [1] and in assay [2] was “inactive” in each case.

On to `Cc1ccc(-c2ccc(=O)n(CC(=O)NCCc3cnc[nH]3)n2)cc1`, for which the Potency entry in assay [1] and in assay [2] was “inactive” throughout.

With `CCc1ccc(NC(=O)c2[nH]c(C)c(C(C)=O)c2C)cc1S(=O)(=O)Nc1ccc(C#N)cc1`, the Potency result in assay [1] and in assay [2] was “inactive” each time.

On to `O=C(Cc1ccccc1)Nc1ccc(S(=O)(=O)Nc2nccs2)cc1`, for which the Potency entry in assay [1] and in assay [2] was “inactive” each time.

For the compound `COc1ccc(C2Nc3ccccc3C(=O)N2CCO)cc1COc1c(C)cc(NC(C)=O)cc1C` (centres undefined), the Potency result in assay [1] and in assay [2] was “inactive” in each case.

For `Cc1cccc(Cn2ncc3c4sc(C)cc4n(C)c3c2=O)c1`, the Potency entry in assay [1] and in assay [2] was “inactive” throughout.

For the compound `CCCc1cc(C)n(C)c(=O)c1CN(C)C(=O)c1cc(-c2ccc(N3CCN(C(C)C)CC3)nc2)cc2c1cnn2C(C)C`, the Potency result in assay [1] and in assay [2] was “inactive” throughout.

For the compound `O=C(OCC#CCSc1nnc(-c2ccccc2Cl)o1)c1ccc(F)cc1`, the Potency result in assay [1] and in assay [2] was “inactive” each time.

As for `c1csc(CNc2ncnc3ccc(-c4ccc5c(c4)OCO5)cc23)c1`, the Potency result in assay [1] and in assay [2] was “inactive” throughout.

On to `Cn1c(SCC(=O)c2cc3ccccc3o2)nnc1-c1ccccc1`, for which the Potency entry in assay [1] and in assay [2] was “inactive” throughout.

For the compound `O=C(Nc1nnc(-c2ccco2)o1)c1ccc(Br)cc1`, the Potency result in assay [1] and in assay [2] was “inactive” throughout.

`O=[S+]([O-])(Nc1ccc(C2CCNCC2)cc1)c1ccc(NCc2ccc(Br)cc2O)cc1`: the Potency result in assay [1] and in assay [2] was “inactive” in each case.

For the compound `COc1ccc2c(c1)CN(C(=O)CCN1CCC(Cc3ccccc3)CC1)CCS2`, the Potency entry in assay [1] and in assay [2] was “inactive” throughout.

For `COc1cccc(C2c3c(ncn(-c4ccc(F)cc4)c3=N)Oc3ccc4ccccc4c32)c1` (centres undefined), the Potency entry in assay [1] and in assay [2] was “inactive” throughout.

Regarding `Cc1cc(C)nc(NC(=S)N2CCN(c3cc(C(F)(F)F)nc(C)n3)CC2)c1`, the Potency entry in assay [1] and in assay [2] was “inactive” throughout.

For `COc1cc(NS(=O)(=O)c2ccc3ccccc3c2)c2ncccc2c1`, the Potency entry in assay [1] and in assay [2] was “inactive” each time.

Consider `CCCn1c(C)nc2c(NCCOC)nc(C)nc21`, for which the Potency entry in assay [1] and in assay [2] was “inactive” each time.

Regarding `CCN(CC)CCCn1c(-c2ccccc2)nc2c(N3CCOCC3)nc(C)nc21`, the Potency result in assay [1] and in assay [2] was “inactive” each time.

As to `COc1ccccc1-c1csc(N2CCC(C(N)=O)CC2)n1`, the Potency result in assay [1] and in assay [2] was “inactive” in each case.

Turning to `COc1ccc(C2c3c(nc(Cc4ccccc4)[nH]c3=O)Oc3ccc4ccccc4c32)cc1OC` (centres undefined), the Potency entry in assay [1] and in assay [2] was “inactive” each time.

On to `O=C(Cc1ccccc1)NC(c1ccco1)c1cc(Cl)c2cccnc2c1O` (centres undefined), for which the Potency result in assay [1] and in assay [2] was “inactive” throughout.

For `C=C(C)c1cc2c(s1)c1cnn(Cc3ccccc3F)c(=O)c1n2C`, the Potency result in assay [1] and in assay [2] was “inactive” each time.

With `Cc1ccc(OCCn2c(CCNC(=O)Cc3ccccc3)nc3ccccc32)cc1`, the Potency result in assay [1] and in assay [2] was “inactive” throughout.

Turning to `Cc1cc(N[S+](=O)([O-])c2ccc(NC(=O)Cc3ccc4c(c3)CCO4)cc2)no1`, the Potency entry in assay [1] and in assay [2] was “inactive” each time.

With `CCCCc1ccc(C(=O)Nc2ccc(S(=O)(=O)Nc3nccs3)cc2)cc1`, the Potency entry in assay [1] and in assay [2] was “inactive” throughout.

With `O=C1CCCC2=C1C(c1[nH]ncc1Cl)N=C(Nc1ccccn1)N2` (centres undefined), the Potency entry in assay [1] and in assay [2] was “inactive” each time.

In the case of `NC(=O)C1CCN(c2nc(-c3cccc4ccccc34)cs2)CC1`, the Potency result in assay [1] and in assay [2] was “inactive” throughout.

As for `O=C(Nc1nc(-c2ccccc2)cs1)c1ccncc1NS(=O)(=O)c1cccc2cccnc12`, the Potency entry in assay [1] and in assay [2] was “inactive” each time.

With `COc1ccc(C2c3c(ncn(CCN4CCOCC4)c3=N)Oc3ccc4ccccc4c32)cc1` (centres undefined), the Potency entry in assay [1] and in assay [2] was “inactive” each time.

In the case of `CCCn1c(-c2ccc(F)cc2)nc2c(NCC3CCN(C)CC3)nc(C)nc21`, the Potency entry in assay [1] and in assay [2] was “inactive” each time.

In the case of `COc1cccc(C2=Nn3c(nnc3-c3ccc(OC)cc3OC)SC2)c1`, the Potency entry in assay [1] and in assay [2] was “inactive” throughout.

As for `C=C(C(=O)O)[C@@H]1CC[C@@]2(C)CC[C@H](O)[C@@]2(C(C)=O)C1`, the Potency result in assay [1] and in assay [2] was “inactive” each time.

Regarding `CN1[C@@H]2CC[C@H]1CC(OC(=O)C(CO)c1ccccc1)C2` (some centres undefined), the Potency entry in assay [1] and in assay [2] was “inactive” in each case.
